Laboratory results from PubChem BioAssay (NCATS).
Results filed as inconclusive are left out. Activity calls are given as the source filed them. The call rests on the fitted dose curve; in most records, active means well fitted inhibition curve with a large enough effect; inconclusive means small, poorly fitted or top-dose-only effect; inactive means no such curve, though single readings can be large or run the other way.

Assay: Primary qHTS for small molecule stabilizers of the endoplasmic reticulum resident proteome: Secreted ER Calcium Modulated Protein (SERCaMP) assay (AID 1508630)
Conditions: SH-SY5Y GLuc-SERCaMP (Gaussia luciferase released on ER calcium loss) secretion, thapsigargin, luminescence; series mostly up to 38.4 µM
How it was run: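 GLuc-SERCaMP-expressing SH-SY5Y cells, pretreated 16 h with compound, are challenged with thapsigargin to empty ER calcium stores; after 4 h, coelenterazine is added directly to the medium and luminescence is imaged.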

outcome, inactive:
COc1cccc(Cn2c(=O)c(-c3cccc(F)c3)nc3cncnc32)c1
c1cncc(-c2nc(NCCN3CCOCC3)c3ccccc3n2)c1
O=S(=O)(c1ccccc1)N1CCC2(CCCN(Cc3ccccc3)C2)CC1
Cn1cccc1C(=O)N1CCC[C@@]2(CCN(c3cccc(-c4ccccc4)c3)C2)C1
COCCn1c(=O)c(-c2cccs2)nc2cnc(OCc3ccccc3)nc21
O=C(c1ccco1)N1CCC2(CCCN(c3cccc(-c4ccccc4)c3)C2)CC1
N#Cc1ccc(CN2CCCC3(CCN(C(=O)c4cnccn4)CC3)C2)cc1
N#Cc1cccc(NC(=O)N2CCCC3(CCN(C(=O)c4ccncc4)CC3)C2)c1
O=C(c1ccncc1)N1CCC[C@@]2(CCN(Cc3cc(C(F)(F)F)cc(C(F)(F)F)c3)C2)C1
Cc1noc(C)c1C(=O)N1CCC2(CC1)CCN(C(c1ccccc1)c1ccccc1)CC2
COc1ccc(C(=O)N2CCC3(CCCN(c4ccc(-c5ccccc5)cc4)C3)CC2)cc1
